The values below come from PubChem BioAssay (NCI).

Structures are written as SMILES. About 83,000 compounds went through this panel and 20% of them were active in at least one assay; those are over-represented in the sample as a whole.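 Percent growth is the endpoint: 0 to 100 indicates growth inhibition (40 means 60% inhibition), 0 means no net growth, and negative values indicate cell death.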 A number with no mark means an inactive call. The source made the active and inactive calls. How the source made its calls: active means growth percent below 10; inactive means the rest.

Common to all, as to assay: NCI-60 one-dose screen, 48 h (100 = growth as untreated, 0 = no growth, -100 = all killed)
Holding throughout (conditions): 10 µM unless noted

Assay [1] relates to NCI-H23 lung.
The subject of assay [2] is NCI-H226 lung.
Assay [3] concerns NCI-H322M lung.
In assay [4] the test system is HOP-62 NSCLC.
Assay [5] deals with NCI-H460 lung.
Assay [6] has as its system HOP-92 NSCLC.
Assay [7] has as its system NCI-H522 lung.
The subject of assay [8] is A549/ATCC NSCLC.
Assay [9] deals with 786-0 renal.
Assay [10] has as its system COLO 205 colon.
The test system of assay [11] is DU-145 prostate.
The test system of assay [12] is K-562 leukemia.
The test system of assay [13] is MALME-3M melanoma.
For assay [14], the system named is MDA-MB-231 breast.
The subject of assay [15] is RXF 393 renal.
For assay [16], the system named is SF-268 CNS.
Assay [17] relates to SF-295 CNS.
For assay [18], the system named is SF-539 CNS.
Assay [19] concerns UACC-257 melanoma.
Assay [20] has as its system M14 melanoma.

With `COC(=O)[C@]1(C)CCC[C@]2(C)[C@H]3C[C@@H]4[C@H]5[C@@H]6CC/C(=N\OCC/C(N)=N/O)[C@H]5[C@@]3(CC[C@H]21)CC4(C(C)C)O6`, the growth in [1] was 73.4%; in [2], 83.7%; in assay [3], 82.2%; in assay [4] it was 80.8%; in [5] it was 67.5%; in [6], 65%. For the same molecule, the growth in assay [7] was 54.7%; in assay [8] it was 71.8%; in assay [9] it was 86.2%; in assay [10] it was 72.1%; in assay [11], 71.5%; in assay [12], 79.3%. Also, the growth is 82.1% in assay [13]; 61.2% in [14]; 42.5% in assay [15]; 72.9% in [16]; 72.7% in [17]; 79.2% in [18]. Further, the growth was 80.4% in [19] and 72.6% in [20].

`O=C(O)c1cn(C2CC2)c2cc(N3CCN(C(=O)N/N=C/c4cccc5ccccc45)CC3)c(F)cc2c1=O`: the growth was 93.9% in assay [1]; 94.3% in [2]; 101% in assay [3]; 95.2% in assay [4]; 106% in [5]; 97.2% in assay [6]. The growth was 81% in assay [7]; 106% in [8]; 71.7% in assay [9]; 114% in assay [10]; 104% in assay [11]; 103% in [12]. In addition, the growth in assay [13] is 101%; in [14] it was 94.9%; in [15] it was 95.5%; in [16], 86.3%; in assay [17] it was 104%; in assay [18] it was 93.4%. Further, the values for the growth in assay [19] and in assay [20] were 98.8% and 93.1%, respectively.

`Cc1cc(O)cc(-c2nn(C)cc2-c2cc(N3CCOCC3)nc(-c3cccnc3)n2)c1`: the growth in [1] is 56.1%; in assay [2] it was 36.7%; in assay [3] it was 59.7%; in [4] it was 49.3%; in [5] it was 12.4%; in assay [6], 6.01% (active). Further, the growth is 13.1% in [7]; 39.3% in assay [8]; 18.2% in assay [9]; 16.3% in assay [10]; 53.7% in assay [11]; 21.6% in assay [12]. Besides, the growth in assay [13] is 55.7%; in assay [14], 53.2%; in assay [15] it was 9.64% (active); in [16], 44.8%; in [17], 14.9%; in assay [18] it was -12.8% (active). Further, the growth in [19] is 61.3%; in assay [20], 28.4%.

With `CCOc1ccc(NC(=O)Nc2ccc(OCC)cc2)cc1`, the growth in [1] is 106%; in assay [2] it was 104%; in [3] it was 104%; in assay [4] it was 98.2%; in assay [5], 106%; in assay [6] it was 106%. Besides, the growth was 103% in assay [7]; 95.9% in assay [8]; 108% in assay [9]; 104% in assay [10]; 106% in assay [11]; 97.6% in assay [12]. Moreover, the growth in assay [13] was 100%; in [14], 110%; in [15], 114%; in [16], 104%; in assay [17], 95.7%; in assay [18] it was 97.2%. For the same molecule, the results for the growth in [19] and in assay [20] were 113% and 109%, respectively.

For the molecule `c1ccc(Nc2nc3c(s2)CCc2c[nH]cc2-3)nc1`, the growth in assay [1] is 91.1%; in [2], 74.7%; in assay [3], 90.5%; in assay [4] it was 92.7%; in assay [5] it was 100%; in assay [6], 88.9%. The growth in assay [7] was -49.9% (active); in assay [8] it was 91.6%; in [9], 105%; in [10], 98.4%; in [11], 103%; in [12] it was 66.3%. The growth in assay [13] was 92.5%; in assay [14] it was 82.7%; in [15] it was 104%; in assay [16], 92.5%; in assay [17], 107%; in [18], 106%. For the same molecule, the growth in assay [19] is 88.7%; in assay [20], 102%.

Consider `CCCCCCCCn1ccc2cc(NC(=O)CN3CCN(c4cc(C)nc(Cl)n4)CC3)ccc21`, for which the growth was 81.7% in assay [1]; 82.2% in assay [2]; 89.5% in [3]; 119% in assay [4]; 91.8% in assay [5]; 81.1% in assay [6]. For the same molecule, the growth was 76.2% in [7]; 87.4% in assay [8]; 94.6% in assay [9]; 106% in [10]; 93.8% in assay [11]; 63.1% in assay [12]. Besides, the growth in [13] is 95.3%; in assay [14] it was 94.8%; in assay [15] it was 69.2%; in assay [16], 90.3%; in [17], 83.7%; in assay [18], 92.8%. Moreover, the growth is 92.8% in [19] and 89.4% in assay [20].

For the molecule `CCOC(=O)c1c(C)nc2ccccc2c1/C=C/c1ccc(F)cc1`, the growth in assay [1] was 51.3%; in assay [2], 73.9%; in assay [3], 94.7%; in assay [4], 80.9%; in assay [5], 81.7%; in [6] it was 42.1%. Also, the growth in assay [7] was 53.8%; in assay [8] it was 57.7%; in assay [9] it was 79.5%; in assay [10], 83.6%; in assay [11], 89.6%; in [12] it was 50%. The growth in assay [13] was 98.7%; in [14], 75.9%; in assay [15], 101%; in [16], 85.2%; in assay [17], 67.7%; in assay [18], 81%. Further, the growth in [19] was 83%; in [20], 86.5%.

As for `O=c1cc(C(F)(F)F)c2cc(-c3cc4ccccc4c(=O)o3)c(O)cc2o1`, the growth is 54.9% in assay [1]; 68.4% in assay [2]; 87.6% in [3]; 82.6% in assay [4]; 58.9% in assay [5]; -0.397% (active) in assay [6]. For the same molecule, the growth was 31.3% in assay [7]; 78.5% in [8]; 80.2% in [9]; 107% in [10]; 96.5% in assay [11]; 50% in assay [12]. Also, the growth in assay [13] was 91.5%; in [14] it was 85.7%; in assay [15], 86.3%; in [16], 79.2%; in [17], 89.4%; in [18], 73.3%. For the same molecule, the growth in assay [19] is 70.6%; in assay [20], 68%.
